Test results reported in PubChem BioAssay (Tox21).
Records with an inconclusive call do not appear. Entries that show only a call come without a potency. Activity calls are given as the source filed them. Calls follow the shape of the dose curve; as a rule, active = well fitted curve in the direction sought with a large enough effect in the repeat runs; inconclusive = weak or mixed curves; inactive = no such curve, though single readings can be large; an effect the other way counts as inactive or inconclusive.

assay: qHTS assay to identify small molecule HDAC inhibitors (AID 1259364); conditions: HCT-116 HDAC-Glo I/II luminescence, 2 h; series mostly up to 92.4 µM; also: nearly all actives have a fitted effect of over 45% in size; also: potency is read from the fitted curve at half-maximal effect
How it was run: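 Endogenous HDAC class I/II activity was measured in wild-type HCT-116 cells by HDAC-Glo luminescence after 2 h compound treatment.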

| Compound | Potency |
| --- | --- |
| CN1[C@@H]2CC[C@@H]1CC(OC(=O)C(CO)c1ccccc1)C2 (stereo partly drawn) | inactive |
| O=C(Oc1ccccc1)c1cccc(C(=O)Oc2ccccc2)c1 | 0.0885 µM (active) |
| CO[Si](CCC1CCC2OC2C1)(OC)OC (stereo not drawn) | inactive |
| CC(C)(C)c1cc(/C=C2\SC(=N)NC2=O)cc(C(C)(C)C)c1O | inactive |
| COC(=O)CC(C)CCC=C(C)C (stereo not drawn) | inactive |
| CNC(=S)NN | inactive |
| CC(=O)O[C@@H]1C[C@@H]2CC[C@@]1(C)C2(C)C | inactive |
| CCCCCCCCCCCCOC(=O)c1cc(O)c(O)c(O)c1 | inactive |
| Cc1occc1SSc1ccoc1C | inactive |
| CC(C)c1ccc(O)c(C(C)C)c1 | inactive |
| CC1(C)COCN1 | inactive |
| CCC(C)c1ccccc1 (stereo not drawn) | inactive |
| CCC1CCCCC1 | inactive |
| COC(=O)C1=C(C)NC(C)=C(C(=O)OCCCN2CCC(c3ccccc3)(c3ccccc3)CC2)C1c1cccc([N+](=O)[O-])c1 (stereo not drawn) | inactive |
| CCO[Si](C)(C)OCC | inactive |
| CC(C)C(=O)OCc1ccccc1 | inactive |
| CC(C)(c1cc(Br)c(O)c(Br)c1)c1cc(Br)c(O)c(Br)c1 | inactive |
| CCC1(c2cnc[nH]2)Cc2ccccc2C1 | inactive |

| Compound | Potency |
| --- | --- |
| CC1CCCCN1CCCOC(=O)c1ccc(OC2CCCCC2)cc1 (stereo not drawn) | inactive |
| CCCCCCCOC(=O)c1ccccc1C(=O)OCCCCCCC | inactive |
| C=CC(C)(CCC=C(C)C)OC(=O)/C=C/c1ccccc1 (stereo not drawn) | inactive |
| COC(=O)NCCC[Si](OC)(OC)OC | inactive |
| COC(=O)[C@]1(C)CCC[C@@]2(C)[C@H]1CC=C1C=C(C(C)C)CC[C@@H]12 | inactive |
| ClC/C=C\CCl | inactive |
| C=C(C)C(=O)OCCC[Si](Cl)(Cl)Cl | inactive |
| Oc1cc2ccccc2cc1O | inactive |
| O=C1Nc2ccc(Cl)cc2[C@@](C#CC2CC2)(C(F)(F)F)O1 | inactive |
| CC=O | inactive |
| c1cc2c3c(c1)ccc1cccc(c13)C2 | inactive |
| CC(COC(=O)c1ccccc1)OC(=O)c1ccccc1 (stereo not drawn) | inactive |
| N#CSCSc1nc2ccccc2s1 | 19.3 µM (active) |
| Cc1cccc(Br)c1 | inactive |
| O=C(O)CC(=O)O | inactive |
| O=C1NC2CCCCN2C12CCN(CCCN1c3ccccc3CCc3ccc(Cl)cc31)CC2 (stereo not drawn) | inactive |
| COc1ccc(C#N)cc1 | inactive |
| CCCCCCCCCCCC(=O)N(CC)CC | inactive |

assay: qHTS assay to identify small molecule HDAC inhibitors - cell viability counter screen (AID 1259365); conditions: HCT-116 viability, CellTiter-Glo ATP luminescence, 2 h; series mostly up to 92.4 µM; also: nearly all actives have a fitted effect of over 50% in size
How it was run: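 HCT-116 (wild type), 1,500 cells/well, overnight 37C/5% CO2; compound in DMSO 2hr; CellTiter-Glo 30min RT; luminescence read.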

| Compound | Potency |
| --- | --- |
| CN1[C@@H]2CC[C@@H]1CC(OC(=O)C(CO)c1ccccc1)C2 (stereo partly drawn) | inactive |
| O=C(Oc1ccccc1)c1cccc(C(=O)Oc2ccccc2)c1 | inactive |
| CO[Si](CCC1CCC2OC2C1)(OC)OC (stereo not drawn) | inactive |
| CC(C)(C)c1cc(/C=C2\SC(=N)NC2=O)cc(C(C)(C)C)c1O | inactive |
| COC(=O)CC(C)CCC=C(C)C (stereo not drawn) | inactive |
| CNC(=S)NN | inactive |
| CC(=O)O[C@@H]1C[C@@H]2CC[C@@]1(C)C2(C)C | inactive |
| CCCCCCCCCCCCOC(=O)c1cc(O)c(O)c(O)c1 | inactive |
| Cc1occc1SSc1ccoc1C | inactive |
| CC(C)c1ccc(O)c(C(C)C)c1 | inactive |
| CC1(C)COCN1 | inactive |
| CCC(C)c1ccccc1 (stereo not drawn) | inactive |
| CCC1CCCCC1 | inactive |
| COC(=O)C1=C(C)NC(C)=C(C(=O)OCCCN2CCC(c3ccccc3)(c3ccccc3)CC2)C1c1cccc([N+](=O)[O-])c1 (stereo not drawn) | inactive |
| CCO[Si](C)(C)OCC | inactive |
| CC(C)C(=O)OCc1ccccc1 | inactive |
| CC(C)(c1cc(Br)c(O)c(Br)c1)c1cc(Br)c(O)c(Br)c1 | inactive |
| CCC1(c2cnc[nH]2)Cc2ccccc2C1 | inactive |

| Compound | Potency |
| --- | --- |
| CC1CCCCN1CCCOC(=O)c1ccc(OC2CCCCC2)cc1 (stereo not drawn) | inactive |
| CCCCCCCOC(=O)c1ccccc1C(=O)OCCCCCCC | inactive |
| C=CC(C)(CCC=C(C)C)OC(=O)/C=C/c1ccccc1 (stereo not drawn) | inactive |
| COC(=O)NCCC[Si](OC)(OC)OC | inactive |
| COC(=O)[C@]1(C)CCC[C@@]2(C)[C@H]1CC=C1C=C(C(C)C)CC[C@@H]12 | inactive |
| ClC/C=C\CCl | inactive |
| C=C(C)C(=O)OCCC[Si](Cl)(Cl)Cl | inactive |
| Oc1cc2ccccc2cc1O | inactive |
| O=C1Nc2ccc(Cl)cc2[C@@](C#CC2CC2)(C(F)(F)F)O1 | inactive |
| CC=O | inactive |
| c1cc2c3c(c1)ccc1cccc(c13)C2 | inactive |
| CC(COC(=O)c1ccccc1)OC(=O)c1ccccc1 (stereo not drawn) | inactive |
| N#CSCSc1nc2ccccc2s1 | inactive |
| Cc1cccc(Br)c1 | inactive |
| O=C(O)CC(=O)O | inactive |
| O=C1NC2CCCCN2C12CCN(CCCN1c3ccccc3CCc3ccc(Cl)cc31)CC2 (stereo not drawn) | inactive |
| COc1ccc(C#N)cc1 | inactive |
| CCCCCCCCCCCC(=O)N(CC)CC | inactive |

assay: qHTS assay to identify small molecule agonists of the sonic hedgehog signaling (Shh) pathway - cell viability counter screen (AID 1259366); conditions: NIH/3T3 Gli1-Luc viability, CellTiter-Fluor, 24 h; series mostly up to 92.4 µM; also: nearly all actives have a fitted effect of over 50% in size; also: potency is read from the fitted curve at half-maximal effect
How it was run: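 CellTiter-Fluor fluorescence read-out, 1 hr at 37C, added after 23hr compound exposure. Cells: 3T3 Gli1-Luc, an NIH/3T3 clone with stably integrated Gli1-Luc reporter, plated 4hr before compound.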

| Compound | Potency |
| --- | --- |
| CN1[C@@H]2CC[C@@H]1CC(OC(=O)C(CO)c1ccccc1)C2 (stereo partly drawn) | inactive |
| O=C(Oc1ccccc1)c1cccc(C(=O)Oc2ccccc2)c1 | inactive |
| CO[Si](CCC1CCC2OC2C1)(OC)OC (stereo not drawn) | inactive |
| CC(C)(C)c1cc(/C=C2\SC(=N)NC2=O)cc(C(C)(C)C)c1O | inactive |
| COC(=O)CC(C)CCC=C(C)C (stereo not drawn) | inactive |
| CNC(=S)NN | 30.6 µM (active) |
| CC(=O)O[C@@H]1C[C@@H]2CC[C@@]1(C)C2(C)C | inactive |
| CCCCCCCCCCCCOC(=O)c1cc(O)c(O)c(O)c1 | 43.1 µM (active) |
| Cc1occc1SSc1ccoc1C | inactive |
| CC(C)c1ccc(O)c(C(C)C)c1 | inactive |
| CC1(C)COCN1 | inactive |
| CCC(C)c1ccccc1 (stereo not drawn) | inactive |
| CCC1CCCCC1 | inactive |
| COC(=O)C1=C(C)NC(C)=C(C(=O)OCCCN2CCC(c3ccccc3)(c3ccccc3)CC2)C1c1cccc([N+](=O)[O-])c1 (stereo not drawn) | 26.6 µM (active) |
| CCO[Si](C)(C)OCC | inactive |
| CC(C)C(=O)OCc1ccccc1 | inactive |
| CC(C)(c1cc(Br)c(O)c(Br)c1)c1cc(Br)c(O)c(Br)c1 | inactive |
| CCC1(c2cnc[nH]2)Cc2ccccc2C1 | inactive |

| Compound | Potency |
| --- | --- |
| CC1CCCCN1CCCOC(=O)c1ccc(OC2CCCCC2)cc1 (stereo not drawn) | inactive |
| CCCCCCCOC(=O)c1ccccc1C(=O)OCCCCCCC | inactive |
| C=CC(C)(CCC=C(C)C)OC(=O)/C=C/c1ccccc1 (stereo not drawn) | inactive |
| COC(=O)NCCC[Si](OC)(OC)OC | inactive |
| COC(=O)[C@]1(C)CCC[C@@]2(C)[C@H]1CC=C1C=C(C(C)C)CC[C@@H]12 | inactive |
| ClC/C=C\CCl | inactive |
| C=C(C)C(=O)OCCC[Si](Cl)(Cl)Cl | inactive |
| Oc1cc2ccccc2cc1O | inactive |
| O=C1Nc2ccc(Cl)cc2[C@@](C#CC2CC2)(C(F)(F)F)O1 | inactive |
| CC=O | 28.6 µM (active) |
| c1cc2c3c(c1)ccc1cccc(c13)C2 | inactive |
| CC(COC(=O)c1ccccc1)OC(=O)c1ccccc1 (stereo not drawn) | inactive |
| N#CSCSc1nc2ccccc2s1 | 10.9 µM (active) |
| Cc1cccc(Br)c1 | inactive |
| O=C(O)CC(=O)O | inactive |
| O=C1NC2CCCCN2C12CCN(CCCN1c3ccccc3CCc3ccc(Cl)cc31)CC2 (stereo not drawn) | 26.6 µM (active) |
| COc1ccc(C#N)cc1 | inactive |
| CCCCCCCCCCCC(=O)N(CC)CC | inactive |
